Experimental data from PubChem BioAssay (NCI).
About 83,000 compounds went through this panel and 20% of them were active in at least one assay; those are over-represented in the sample as a whole.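 Each cell line was grown in a 96-well plate and treated with one concentration of compound for 48 hours. Values below 10 were considered active.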 Unmarked numbers belong to inactive results. Activity calls are given as the source filed them.

tested on: NCI-H322M lung; assay: NCI-60 one-dose screen, 48 h (100 = growth as untreated, 0 = no growth, -100 = all killed); details: 10 µM unless noted
Description: Growth inhibition of the NCI-H322M human Non-Small Cell Lung tumor cell line is measured as a screen for anti-cancer activity. Cells are grown in 96 well plates and exposed to the test compound for 48 hours. Compounds are tested at a single concentration, which is 10^-5 M for most compounds. The reported endpoint is percent growth (GI% or GIPRCNT), where numbers from 0 - 100% represent growth inhibition, and numbers from -100% - 0 represent cell death. For example, a value of 40 represents 60% growth inhibition. A value of 0 means no net growth occurred over the course of the experiment. A value of -40 indicates 40% of cells at the beginning of the experiment died by the end of the experiment. A value of -100 means all cells are dead at the end of the experiment.
NCI-60 Human Tumor Cell Lines Screen was performed using the standard one-dose NCI protocol, which is described in more detail at https://dtp.cancer.gov/discovery_development/nci-60/default.htm.
Compounds with GIPRCNT values below 10 were considered active. Activity score was based on GIPRCNT using the following formula: […]
Score is 0 for GIPRCNT values of 100 or above, 50 for GIPRCNT values of 0, and 100 for GIPRCNT values of -100.

Row | Structure (SMILES) | growth
1 | C=C(CO)[C@@H]1CC[C@]2(COC3CCCCO3)CC[C@]3(C)[C@H](CC[C@@H]4[C@@]5(C)C=C(C=O)C(=O)C(C)(C)[C@@H]5CC[C@]43C)[C@@H]12 (stereo not given in full) | -22.6% (active)
2 | COc1cc(-c2nc(SCCC(C)C)nc(N3CCOCC3)c2C#N)cc(OC)c1OC | 91.2%
3 | Cc1ccc(-c2nc(C#N)c(S(=O)(=O)NCCO)o2)cc1 | 92%
4 | COc1ccc(C2C(C#N)=C(N)Oc3c2sc2c(Br)cccc32)cc1 (stereo not given) | 30%
5 | Cc1cc(C)cc(Nc2ccc([N+](=O)[O-])c(NCCN3CCOCC3)n2)c1 | 44.1%
6 | CSCCC(NC(=O)c1ccccc1)C(=O)N/N=C1\S/C(=C/c2ccc(Cl)cc2)C(=O)N1C (stereo not given) | 90.4%
7 | Oc1c(I)cc(-c2nc3ccccc3s2)cc1CN(Cc1ccccn1)Cc1ccccn1 | 15.9%
8 | Cc1cc2oc(=O)cc(CP(=O)(O)O)c2cc1O | 91.2%
9 | COc1cc(C(=O)c2c(-c3ccccc3)oc3c(OC)cccc23)cc(OC)c1O | 56.2%
10 | COc1ccccc1NC(=O)c1ccc(/C=C/C(=O)c2nccn2C)cc1 | -93.4% (active)
11 | CCOC(=O)/C=C/c1c(C)[nH]c(=O)[nH]c1=O | 136%
12 | CCN(CC)c1ccc(/C=N\NC(=O)c2cccc(Nc3ccnc(C(F)(F)F)c3)c2)c(O)c1 | 33%
13 | CC1=C(C(=O)n2c3ccccc3c3ccccc32)C(c2cccc([N+](=O)[O-])c2)C(C(=O)n2c3ccccc3c3ccccc32)=C(C)N1 | 98.4%
14 | Cc1cc(F)ccc1S(=O)(=O)Nc1cc(-c2c(O)ccc3ccccc23)c(O)c2ccccc12 | 79%
15 | O=C(N/N=C/c1ccc(Cl)cc1Cl)c1ccc2nc(-c3ccc(Cl)cc3)[nH]c2c1 | 27.7%
16 | O=S(=O)(c1ccccc1)N1CCCN(c2nc(-c3ccccc3)nc3nc(-c4ccccc4)oc23)CC1 | 96%
17 | COc1ccc2nc3ccccc3c(NCc3ccc(F)cc3)c2c1 | 22.6%
18 | O=C(NCc1ccc2c(c1)OCO2)NCC1CCCC(CNC(=O)NCc2ccc3c(c2)OCO3)C1 (stereo not given) | 108%
19 | CCNC(=O)Oc1ccc(/C(=C(/C)Cc2ccc(OC)cc2)c2ccc(OCCN3CCCCCC3)cc2)cc1 | 95.5%
20 | CCOC(=O)c1c2c(n3c1NCC3)-c1ccccc1C2=O | 105%

Row | Structure (SMILES) | growth
21 | COC(=O)C1=C(C)NC(C)=C(C(=O)OCC(C)C)C1c1ccccc1[N+](=O)[O-] (stereo not given) | 65.4%
22 | C/C(=C(/c1ccc(Cl)cc1)c1ccc(OCCCN(C)C)cc1)c1ccc(Cl)cc1 | 85.9%
23 | C=C1C(=O)O[C@H]2[C@H]1CC/C(COC(=O)c1cc3cc(F)ccc3[nH]1)=C\CC[C@@]1(C)O[C@@H]21 | -35.7% (active)
24 | COc1cccc(/C=C/C(=O)c2cc3c(N)c(C(=O)Nc4cccc(Cl)c4C)sc3nc2C)c1 | 7.75% (active)
25 | COc1cc2c(c(OC)c1OC)C(=O)N[C@@H]1[C@@H](O)[C@@H](O)[C@H](O)C[C@@H]21 | 104%
26 | O=C1NC(=C(Cl)Cl)/C(=N/S(=O)(=O)NCCc2c[nH]c3ccccc23)N1 | 27.7%
27 | N=C(N)SCc1cccc2c(CSC(=N)N)cccc12 | 90.7%
28 | CCN1C(=S)N(CC)C2C1NC(=S)N2/N=C/C=C/c1ccccc1OC (stereo not given) | 45.2%
29 | N#Cc1nc(-c2ccc(F)cc2)oc1S(=O)(=O)N1CCN(c2ccc(F)cc2)CC1 | 100%
30 | COc1cc(/C=C2\CN(S(=O)(=O)c3ccc(C)cc3)C/C(=C\c3cc(CN4CCCCC4)c(O)c(OC)c3)C2=O)cc(CN2CCCCC2)c1O | -74.4% (active)
31 | CCn1c2ccc(O)cc2c2c(C)c3c[n+](C(C)C)ccc3c(C)c21 | 41.8%
32 | O=C(CSc1nc2ccc([N+](=O)[O-])cc2[nH]1)Nc1ccc(Br)cc1 | 86.7%
33 | CCOC(=O)c1c(C)nn(CC(O)c2ccccc2)c1NC(=O)Nc1cccc(F)c1 (stereo not given) | 88.8%
34 | O=C(CCCCCCCCC(=O)N/N=C\c1cc(Cl)ccc1O)N/N=C\c1cc(Cl)ccc1O | 41.1%
35 | COC(=O)c1c2c(c(C)[n+]([O-])c1C)C(=O)C=CC2=O | 2.39% (active)
36 | O=C(Nc1ccc(F)cc1)Nc1ccccc1CNc1nc(Nc2ccc(OCCN3CCCC3)cc2)ncc1Cl | 89.1%
37 | O=C(/C=C/c1ccccc1)Nc1ncc(Cc2ccccc2)s1 | 31.4%
38 | COc1cc2oc(-c3cccc(NC(=O)c4ccc5c(c4)OCO5)c3)cc(=O)c2c(OC)c1OC | 43.5%
39 | O=C(Cn1nnc2ccccc21)Nc1ccc(-c2nc3ccccc3s2)cc1 | 103%
40 | CCCCCSB(SCCCCC)c1ccccc1 | 103%
